Common to all, as to test: NCI-60 one-dose screen, 48 h (100 = growth as untreated, 0 = no growth, -100 = all killed)
Conditions in all cases: 10 µM unless noted

Assay [1] has as its system NCI-H23 lung.
For assay [2], the system named is NCI-H226 lung.
Assay [3] relates to NCI-H322M lung.
For assay [4], the system named is HOP-62 NSCLC.
Assay [5] concerns NCI-H460 lung.
Assay [6] deals with HOP-92 NSCLC.
Assay [7] concerns NCI-H522 lung.
The subject of assay [8] is 786-0 renal.
In assay [9] the test system is COLO 205 colon.
The subject of assay [10] is DU-145 prostate.
In assay [11] the test system is K-562 leukemia.
Assay [12] concerns MALME-3M melanoma.
Assay [13] has as its system MDA-MB-231 breast.
Assay [14] has as its system RXF 393 renal.
In assay [15] the test system is SF-268 CNS.
Assay [16] has as its system SF-295 CNS.
Assay [17] has as its system SF-539 CNS.
The subject of assay [18] is UACC-257 melanoma.
The subject of assay [19] is M14 melanoma.
Assay [20] relates to A549/ATCC NSCLC.

The source of these data is PubChem BioAssay (NCI).

Values joined by “and” are separate entries in the source; they are usually repeats but may differ in a detail not shown here. Equal values may be shown once. Compounds without any hit were thinned out: in the full panel of roughly 83,000, 20% have a hit.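 Activity criterion: percent growth below 10, measured after cells in 96-well plates were exposed to a single compound concentration for 48 hours.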 Active and inactive are the calls of the source.

`CC(C(=O)O)n1cc(C#N)c(=O)[nH]c1=O` (stereo not drawn): the growth in assay [1] was 108% (inactive) and 111% (inactive); in [2] it was 93.3% (inactive) and 94.8% (inactive); in [3], 112% (inactive) and 111% (inactive); in assay [4], 92.5% (inactive) and 98.8% (inactive); in assay [5] it was 115% (inactive) and 112% (inactive); in [6], 93.2% (inactive) and 98.4% (inactive). The growth in assay [7] is 98.8% (inactive) and 93.9% (inactive); in assay [8], 119% (inactive) and 101% (inactive); in assay [9], 103% (inactive) and 112% (inactive); in [10], 124% (inactive) and 107% (inactive); in assay [11], 104% (inactive); in assay [12], 102% (inactive) and 116% (inactive). Further, the growth in assay [13] is 109% (inactive) and 103% (inactive); in [14] it was 110% (inactive) and 115% (inactive); in [15], 96.8% (inactive) and 99.7% (inactive); in assay [16], 93.3% (inactive) and 102% (inactive); in assay [17], 95.8% (inactive) and 102% (inactive); in [18] it was 89% (inactive) and 108% (inactive). In addition, in [19], the growth is 120% (inactive) and 107% (inactive).

For `CN(C)c1ccc(C(Cc2ccc3ccccc3n2)Cc2ccc3ccccc3n2)cc1`, the growth in assay [1] was 38.6% (inactive) and 65.5% (inactive); in assay [2], 61.4% (inactive) and 71.9% (inactive); in [3], 66.9% (inactive) and 86% (inactive); in [4] it was 70.9% (inactive) and 84.4% (inactive); in assay [5], 26.5% (inactive) and 73.7% (inactive); in [6], -4.12% (active) and 50.7% (inactive). Also, the growth is 45.3% (inactive) and 90.3% (inactive) in assay [7]; 31.4% (inactive) and 90.9% (inactive) in [8]; 43.5% (inactive) in [9]; 81.9% (inactive) in assay [10]; 29.8% (inactive) and 85.6% (inactive) in assay [11]; 64.8% (inactive) and 106% (inactive) in assay [12]. Besides, the growth is 58.2% (inactive) and 64% (inactive) in assay [13]; 73.6% (inactive) and 85.5% (inactive) in assay [14]; 68.3% (inactive) and 95.3% (inactive) in [15]; 24.7% (inactive) and 64.9% (inactive) in assay [16]; 67.6% (inactive) and 106% (inactive) in [17]; 32.4% (inactive) and 99% (inactive) in assay [18]. Moreover, the growth in [19] is 27.2% (inactive) and 75.5% (inactive).

For the molecule `CN1CCN(Cc2occc(=O)c2O)CCN(C)CCN(Cc2occc(=O)c2O)CC1`, the growth in assay [1] was 94.6% (inactive) and 49.4% (inactive); in [2] it was 94.7% (inactive) and 70.5% (inactive); in assay [3] it was 105% (inactive) and 74.9% (inactive); in [4], 97.1% (inactive) and 58.9% (inactive); in assay [5] it was 105% (inactive) and 6.42% (active); in assay [6], 83.8% (inactive) and 68.4% (inactive). Moreover, the growth was 104% (inactive) and 45.8% (inactive) in assay [7]; 93.2% (inactive) and 12.3% (inactive) in assay [20]; 93.3% (inactive) and 50% (inactive) in assay [8]; 102% (inactive) and 29.7% (inactive) in assay [9]; 124% (inactive) and 61.6% (inactive) in assay [10]; 101% (inactive) and 16.6% (inactive) in [11]. For the same molecule, the growth in assay [12] was 106% (inactive) and 72% (inactive); in assay [13] it was 106% (inactive) and 62.3% (inactive); in assay [14], 96.6% (inactive) and 72.9% (inactive); in [15], 113% (inactive) and 63.7% (inactive); in [16], 102% (inactive) and 76.2% (inactive); in [17], 93.7% (inactive) and 48% (inactive). For the same molecule, the growth in assay [18] is 61.6% (inactive); in assay [19], 105% (inactive) and 52.9% (inactive).

Consider `Cc1nn(-c2ccc(Cl)cc2)c2ncnc(N/N=C/c3ccccc3O)c12`, for which the growth in [1] is 37% (inactive) and 18.5% (inactive); in assay [2], 52.8% (inactive) and 27.9% (inactive); in assay [3] it was 33.3% (inactive) and 7.57% (active); in assay [4], 7.93% (active) and 9.97% (active); in assay [5] it was 5.04% (active) and 1.12% (active); in [6], 44.1% (inactive) and 26.6% (inactive). In addition, the growth in assay [7] was 23.3% (inactive); in assay [20], 9.46% (active) and 12.8% (inactive); in assay [8] it was 8.99% (active) and 6.59% (active); in assay [9], 18.7% (inactive) and 4.16% (active); in [10], 19.1% (inactive) and 21% (inactive); in [11] it was 18.5% (inactive) and 14.7% (inactive). Moreover, the growth was 48.7% (inactive) and 0.643% (active) in [12]; 32.6% (inactive) and 32.4% (inactive) in [13]; 25.7% (inactive) and 14.5% (inactive) in [14]; 9.67% (active) and 7.69% (active) in [15]; 24.5% (inactive) and 10% (inactive) in assay [16]; 14% (inactive) and 4.62% (active) in assay [17]. The growth in assay [18] was -3.7% (active) and 9.92% (active); in assay [19], 0.303% (active).
